Source: PubChem BioAssay (NCATS)
Results filed as inconclusive are left out. The source made the active and inactive calls. Unless noted, the call rests on the fitted dose curve; in most records, active means well fitted curve in the direction sought with a large enough effect; inconclusive means small, poorly fitted or top-dose-only effect, or another doubt; inactive means no such curve, though single readings can be large; an effect the other way counts as inactive or inconclusive.

Assays:
[1] = qHTS for differential inhibitors of proliferation of Plasmodium falciparum line HB3 (AID 1886); details: Potency: Plasmodium falciparum HB3 proliferation inhibition;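 further: parasites grown with compound for 72 h before SYBR Green readout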
[2] = molecular target: Ferritin light chain (Equus caballus) (UniProt P02791); experiment: qHTS Validation Assay for Identification of Novel General Anesthetics (AID 2323); further: series mostly up to about 77 µM
In short: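 Competitive displacement of profluorescent 1-aminoanthracene (1-AMA, 50% saturated solution in PBS) from 10 uM horse-spleen apoferritin. Compounds incubated 10 min at room temperature; fluorescence read at 380 nm excitation/535 nm emission, normalized to free 1-AMA and complex, fitted with four-parameter Hill equation.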

[3] = Cytometric Cell-Based qHTS for Inhibitors of the mTORC1 Signaling Pathway in MEF (Tsc2-/-, p53-/-) Cells (AID 2660);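 further: Tsc2 and p53 null MEFs carrying empty vector with compound for 24 h; percent of cells above a phospho-rpS6 to PI ratio cutoff in each well; series mostly up to about 38 µM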
In short: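 Cells are plated, treated with compound for 24 hrs at 37 degree Celsius, then fixed, blocked and immunostained for phospho-rpS6 Ser235/236. Propidium iodide counterstain follows. Per-well % positive cells is derived from the PI-normalized phospho-S6 signal.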

[4] = High Content Imaging Cell-Based qHTS for Inhibitors of the mTORC1 Signaling Pathway in MEF (Tsc2-/-, p53-/-) Cells (AID 2666);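 further: percent of cells scored positive for phospho-rpS6 Ser235/236 immunostaining by imaging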
In short: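 MEF Tsc2-/- p53-/- (empty vector), DMEM/10% FBS; cpd 24 h 37 °C; PFA fix, Alexa-488 p-rpS6 S235/236 Ab, Hoechst; imaged; rapamycin-defined inhibition; % positive cells/well.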

[5] = High Content Imaging Cell-Based qHTS for Inhibitors of the mTORC1 Signaling Pathway in MEF Cells (AID 2667);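 further: Tsc2-/- p53-/- MEFs stably re-expressing wild-type Tsc2 exposed 24 h; series mostly up to about 38 µM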
In short: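 Read-out is the share of phospho-rpS6-positive cells per well, from Hoechst-normalized Alexa-488 Ser235/236 staining imaged on IN Cell. Cells: WT Tsc2-expressing Tsc2-/-, p53-/- MEFs exposed to compound for 24 hrs.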

[6] = Cytometry Cell-Based qHTS for Inhibitors of the mTORC1 Signaling Pathway in MEF cells (AID 2668);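 further: Tsc2-/- p53-/- mouse embryonic fibroblasts stably re-expressing wild-type Tsc2; percent cells positive for phospho-rpS6 Ser235/236 relative to propidium iodide stain; series mostly up to about 38 µM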
In short: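 WT MEFs (Tsc2-/-, p53-/- stably re-expressing WT Tsc2) in DMEM + 10% FBS received compounds 24 hrs after plating, for 24 hrs at 37 degree Celsius. Fixed cells stained with Alexa-488 anti-phospho-rpS6 Ser235/236 and propidium iodide; laser-scanning cytometry read-out.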

[7] = Validation screen for small molecules that induce DNA re-replication in MCF 10A normal breast cells (AID 463097); further: nearly all actives have a fitted effect of over 60% in size
In short: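 Readout: Hoechst nuclear fluorescence intensity, 405 ex / 500-530 em, by scanning plate imager; re-replication scored as increase in nuclei with elevated DNA content. Cells exposed to compound 48 hr, 37 C, 5% CO2 beforehand.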

[8] = molecular target: Ubiquitin carboxyl-terminal hydrolase 2 (Homo sapiens) (UniProt O75604); experiment: qHTS Validation Assay for Inhibitors of Ubiquitin-specific Protease USP2a Using CHOP2 as the Reporter (AID 463106)
In short: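 Fluorescence read-out at Ex 485nm/Em 531nm after 60min RT, following addition of 25nM Ub-CHOP2 plus 25nM reporter substrate to USP2 core (10nM) pretreated 30min with compound. Data normalized to NEM full inhibition; concentration-response curves fitted.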

[9] = molecular target: DNA polymerase III PolC-type (Bacillus subtilis (strain 168)) (UniProt P13267); experiment: qHTS Validation Assay for the Inhibitors of DNA Replication in Gram-Positive Bacteria (AID 485295);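 further: PicoGreen fluorescence of double-stranded DNA made on primed circular M13 template; series mostly up to about 57 µM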
In short: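 Reconstituted B. subtilis holoenzyme (Pol III, beta clamp, SSB, primase) was preincubated with compound at room temperature, then given single-stranded circular M13Gori plus dNTPs and NTPs. EDTA-containing PicoGreen stopped the reaction, and dsDNA product was read by fluorescence.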

[10] = molecular target: Tumor susceptibility gene 101 protein (Homo sapiens) (UniProt Q99816); experiment: qHTS Validation Assay for Iinhibitors of HIV-1 Budding by Blocking the Interaction of PTAP/TSG101 (AID 485342; calls by dose curve)
In short: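 Tsg101 binding domain (10 uM final) in pH 7.5 HEPES/NaCl/Tween 20/EDTA/TCEP buffer was mixed with pin-transferred compounds, then FITC-labeled PTAP peptide (50 nM final) was added; after 20 min at r.t., fluorescence polarization was read.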

[11] = qHTS Validation Assay to Find Inhibitors of Chronic Active B-Cell Receptor Signaling (AID 485345; active means well fitted curve in the direction sought with a large enough effect in the main read-out, with a control signal flat, not every such curve was filed as active)
In short: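 TMD8 ABC-DLBCL cells stably carrying doxycycline-inducible IkappaBalpha–green luciferase fusion plus unfused red luciferase; compounds 46 uM to 3 nM, 4 h at 37C with doxycycline. Corrected green/red luminescence ratio normalized to 10 uM MG-132 and basal cell wells; curves fitted.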

[12] = molecular target: Beta-2 adrenergic receptor (Homo sapiens) (UniProt P07550); experiment: qHTS validation assay of beta-arrestin-biased ligands of beta2-adrenergic receptor (AID 485366)
In short: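 Compound series up to 46 microM applied to beta2-AR/beta-arrestin Tango cells, 18 hr, 37 degrees C, 5% CO2. Read-out: tTA-driven luciferase luminescence, converted to %Activity; concentration-response curves assigned curve classes.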

[13] = molecular target: Thioredoxin reductase 1, cytoplasmic (Rattus norvegicus) (UniProt O89049); experiment: qHTS Assay for Substrates of Mammalian Selenoprotein Thioredoxin Reductase 1 (TrxR1) (AID 488772);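 further: series mostly up to about 57 µM; a drop in NADPH fluorescence below the no-compound background marks a TrxR1 substrate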
In short: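 In this dual-purpose format, potential substrates are identified from the first fluorescence read after selenite addition, not from the 8-minute delta. Rat enzyme is preincubated with NADPH and then with compound at ~22 deg C.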

[14] = qHTS Assay for Identification of Small Molecule Inducers of Hypoxia Response (AID 2120; active means well fitted curve in the direction sought with a large enough effect in the signal ratio, with a control signal flat, not every such curve was filed as active; the % refers to the signal ratio)
In short: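 Cell-based qHTS for reporter induction: hypoxia response element controlled beta-lactamase in ME-180 cells. Compounds incubated 17 h at 37 degrees C; activity from blue/green (460/530 nm) ratio, inducers ranked by AC50.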

[15] = molecular target: ATP-dependent 6-phosphofructokinase (Trypanosoma brucei brucei) (UniProt O15648); experiment: qHTS Validation Assay to Find Inhibitors of T. brucei phosphofructokinase (AID 485368); details: outcome: dose series up to 57.5 µM
In short: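 qHTS format, up to 57 uM. PFK 1.25 nM; F6P 0.5 mM; ATP 0.1 mM; 5 mM MgCl2, 0.01% Tween20, 0.1% BSA; 0.1 M TEA pH 8.0; 45 min RT; ADP-Glo readout; no-enzyme control = full inhibition.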

[16] = molecular target: ATP-dependent DNA helicase Q1 (Homo sapiens) (UniProt P46063); experiment: qHTS Validation Assay for Inhibitors of RecQ-Like Dna Helicase 1 (RECQ1) (AID 2353)
In short: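 RECQ1T1 50 nM; forked duplex (20 bp + 30-nt ss tails) 200 nM, ATP 2 mM final; pH 8.0, 2 mM MgCl2, 2.5 ug/ml poly(dI-dC); 15 min compound preincubation; discontinuous kinetic read over 2 h at RT.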

[17] = Quantitative high throughput screen for delayed death inhibitors of the malarial parasite plastid, 48 hour incubation (AID 488752); further: nearly all actives have a fitted effect of over 65% in size
In short: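 First, compound was pinned into RPMI 1640 medium containing 0.5% Albumax. Next, reporter-parasite-infected erythrocytes were added to 2% hematocrit and 0.1% parasitemia. After 48 h at 37 C under 5% CO2, luciferase detection reagent was added and luminescence read.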

[18] = Quantitative high throughput screen for delayed death inhibitors of the malarial parasite plastid, 96 hour incubation (AID 488745);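 further: luciferase-expressing P. falciparum in erythrocytes at 2% hematocrit and 0.1% parasitemia; series mostly up to about 29 µM; nearly all actives have a fitted effect of over 70% in size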
In short: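 Readout is firefly luciferase luminescence from an integrated reporter in P. falciparum; lower signal marks inhibited growth. Cultures at 2% hematocrit and 0.1% parasitemia were treated with compound across two generations (96 h, 37 C, 5% CO2).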

[19] = molecular target: RecQ-like DNA helicase BLM (Homo sapiens) (UniProt P54132); experiment: qHTS Validation Assay for Inhibitors of Bloom's syndrome helicase (BLM) (AID 2364)
In short: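 50 nM BLM preincubated 15 min at room temperature with compound in pH 8.0 Tris buffer containing 2.5 ug/ml poly(dI-dC); started with 200 nM TAMRA/BHQ-2 forked duplex and 2 mM ATP (final). Unwinding read as TAMRA fluorescence increase, two reads 2 h apart.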

Measured: Potency

Tumor susceptibility gene 101 protein (Homo sapiens), sequence (Q99816 whole entry, looked up, the tested form may be a part): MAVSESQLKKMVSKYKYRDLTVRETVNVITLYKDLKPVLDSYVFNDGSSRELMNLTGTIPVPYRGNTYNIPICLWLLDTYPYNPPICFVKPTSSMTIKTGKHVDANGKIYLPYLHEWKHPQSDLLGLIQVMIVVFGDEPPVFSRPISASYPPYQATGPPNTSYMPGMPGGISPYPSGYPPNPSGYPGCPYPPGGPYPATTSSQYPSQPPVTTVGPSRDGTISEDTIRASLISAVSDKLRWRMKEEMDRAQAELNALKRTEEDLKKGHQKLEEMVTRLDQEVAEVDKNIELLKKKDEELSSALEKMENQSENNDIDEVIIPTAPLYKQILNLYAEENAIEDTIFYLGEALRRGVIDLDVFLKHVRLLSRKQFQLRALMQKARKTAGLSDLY
RecQ-like DNA helicase BLM (Homo sapiens), sequence (P54132 whole entry, looked up): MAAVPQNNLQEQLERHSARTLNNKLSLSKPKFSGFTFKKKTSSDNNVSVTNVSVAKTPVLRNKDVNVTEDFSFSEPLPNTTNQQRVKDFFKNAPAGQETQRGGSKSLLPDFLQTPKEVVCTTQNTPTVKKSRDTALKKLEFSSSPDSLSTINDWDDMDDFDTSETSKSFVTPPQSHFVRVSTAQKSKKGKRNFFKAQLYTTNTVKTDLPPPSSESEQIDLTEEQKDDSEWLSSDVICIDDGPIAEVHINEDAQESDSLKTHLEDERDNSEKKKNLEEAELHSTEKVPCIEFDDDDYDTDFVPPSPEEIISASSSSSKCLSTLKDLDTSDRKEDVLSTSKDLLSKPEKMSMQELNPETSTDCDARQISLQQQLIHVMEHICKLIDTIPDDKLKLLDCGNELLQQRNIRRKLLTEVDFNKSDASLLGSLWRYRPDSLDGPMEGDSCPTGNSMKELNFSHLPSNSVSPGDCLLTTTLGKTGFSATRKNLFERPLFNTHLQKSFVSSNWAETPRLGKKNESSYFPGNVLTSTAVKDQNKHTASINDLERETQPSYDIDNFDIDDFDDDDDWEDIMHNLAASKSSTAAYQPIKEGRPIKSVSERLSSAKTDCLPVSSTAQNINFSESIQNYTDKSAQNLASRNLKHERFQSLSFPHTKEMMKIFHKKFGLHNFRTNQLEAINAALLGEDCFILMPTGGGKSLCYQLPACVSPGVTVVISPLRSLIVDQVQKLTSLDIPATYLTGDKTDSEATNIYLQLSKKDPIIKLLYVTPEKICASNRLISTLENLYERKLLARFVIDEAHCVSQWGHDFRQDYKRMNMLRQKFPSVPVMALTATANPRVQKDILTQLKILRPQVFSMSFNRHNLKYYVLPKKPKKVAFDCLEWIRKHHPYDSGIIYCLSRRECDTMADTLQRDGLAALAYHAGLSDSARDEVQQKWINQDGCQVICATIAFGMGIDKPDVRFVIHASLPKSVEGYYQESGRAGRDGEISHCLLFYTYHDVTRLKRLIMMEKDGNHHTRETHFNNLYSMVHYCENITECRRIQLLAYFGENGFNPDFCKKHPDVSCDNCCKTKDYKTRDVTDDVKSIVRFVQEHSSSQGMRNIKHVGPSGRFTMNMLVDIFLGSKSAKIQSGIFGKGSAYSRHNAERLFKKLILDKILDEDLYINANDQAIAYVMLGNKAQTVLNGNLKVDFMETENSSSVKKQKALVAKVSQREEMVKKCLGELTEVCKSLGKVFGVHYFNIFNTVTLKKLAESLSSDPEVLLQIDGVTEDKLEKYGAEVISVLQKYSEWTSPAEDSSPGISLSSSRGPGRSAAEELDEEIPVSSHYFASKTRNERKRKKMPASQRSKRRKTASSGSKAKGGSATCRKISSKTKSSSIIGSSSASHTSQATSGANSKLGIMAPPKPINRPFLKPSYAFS
DNA polymerase III PolC-type (Bacillus subtilis (strain 168)), sequence (P13267 whole entry, looked up): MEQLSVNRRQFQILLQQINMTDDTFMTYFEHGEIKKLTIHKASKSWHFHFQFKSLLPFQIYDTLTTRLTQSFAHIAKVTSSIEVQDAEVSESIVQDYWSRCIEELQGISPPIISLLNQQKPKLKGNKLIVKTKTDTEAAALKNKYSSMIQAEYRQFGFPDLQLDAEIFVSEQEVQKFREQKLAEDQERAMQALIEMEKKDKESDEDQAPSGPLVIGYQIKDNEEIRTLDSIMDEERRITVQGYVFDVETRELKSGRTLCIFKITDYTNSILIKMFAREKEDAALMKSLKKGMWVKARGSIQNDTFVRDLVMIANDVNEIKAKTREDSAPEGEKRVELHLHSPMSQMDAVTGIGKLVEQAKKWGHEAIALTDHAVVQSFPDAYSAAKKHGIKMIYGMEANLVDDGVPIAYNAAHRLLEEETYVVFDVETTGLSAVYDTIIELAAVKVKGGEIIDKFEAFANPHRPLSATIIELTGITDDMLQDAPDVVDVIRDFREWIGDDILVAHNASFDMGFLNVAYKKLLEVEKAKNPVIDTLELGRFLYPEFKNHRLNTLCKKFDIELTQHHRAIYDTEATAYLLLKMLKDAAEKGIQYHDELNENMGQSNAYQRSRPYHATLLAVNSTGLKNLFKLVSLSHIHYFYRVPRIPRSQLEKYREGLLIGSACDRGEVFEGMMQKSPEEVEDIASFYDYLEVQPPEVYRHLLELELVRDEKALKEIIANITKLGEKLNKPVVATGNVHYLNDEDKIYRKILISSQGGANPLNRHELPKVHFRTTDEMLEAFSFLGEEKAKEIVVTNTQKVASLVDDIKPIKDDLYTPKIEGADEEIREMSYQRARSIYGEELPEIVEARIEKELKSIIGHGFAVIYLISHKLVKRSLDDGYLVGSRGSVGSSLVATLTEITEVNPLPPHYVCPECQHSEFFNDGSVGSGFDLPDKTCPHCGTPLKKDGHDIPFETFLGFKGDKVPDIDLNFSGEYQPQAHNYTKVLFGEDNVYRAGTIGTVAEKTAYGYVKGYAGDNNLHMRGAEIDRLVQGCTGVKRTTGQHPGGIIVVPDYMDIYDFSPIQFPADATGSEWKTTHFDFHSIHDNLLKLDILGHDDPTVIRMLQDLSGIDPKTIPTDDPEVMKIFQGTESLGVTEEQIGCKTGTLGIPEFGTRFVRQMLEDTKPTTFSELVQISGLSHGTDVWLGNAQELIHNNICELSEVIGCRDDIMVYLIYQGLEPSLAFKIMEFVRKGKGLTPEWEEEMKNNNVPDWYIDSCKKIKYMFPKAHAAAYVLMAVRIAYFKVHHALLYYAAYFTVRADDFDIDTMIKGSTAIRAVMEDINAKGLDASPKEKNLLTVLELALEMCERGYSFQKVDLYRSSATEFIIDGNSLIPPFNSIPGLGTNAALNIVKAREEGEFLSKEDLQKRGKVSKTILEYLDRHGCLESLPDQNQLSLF
ATP-dependent DNA helicase Q1 (Homo sapiens), sequence (P46063 whole entry, looked up): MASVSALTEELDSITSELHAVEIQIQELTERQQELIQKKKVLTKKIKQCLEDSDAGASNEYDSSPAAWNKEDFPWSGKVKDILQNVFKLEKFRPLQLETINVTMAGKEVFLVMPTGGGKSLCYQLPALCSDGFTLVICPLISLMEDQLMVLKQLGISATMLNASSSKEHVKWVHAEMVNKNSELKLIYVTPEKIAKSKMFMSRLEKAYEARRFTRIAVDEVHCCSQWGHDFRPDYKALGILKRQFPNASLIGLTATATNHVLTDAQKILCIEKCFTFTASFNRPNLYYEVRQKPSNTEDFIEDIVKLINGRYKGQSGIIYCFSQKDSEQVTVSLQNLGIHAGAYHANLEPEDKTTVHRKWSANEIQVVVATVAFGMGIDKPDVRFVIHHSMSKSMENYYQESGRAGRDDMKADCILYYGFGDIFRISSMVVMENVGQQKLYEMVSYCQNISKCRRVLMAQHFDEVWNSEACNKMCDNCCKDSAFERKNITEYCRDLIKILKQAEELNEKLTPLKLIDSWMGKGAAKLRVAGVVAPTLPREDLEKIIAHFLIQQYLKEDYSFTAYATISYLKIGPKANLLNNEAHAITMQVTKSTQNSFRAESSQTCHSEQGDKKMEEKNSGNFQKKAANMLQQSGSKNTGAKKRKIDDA
Beta-2 adrenergic receptor (Homo sapiens), sequence (P07550 whole entry, looked up): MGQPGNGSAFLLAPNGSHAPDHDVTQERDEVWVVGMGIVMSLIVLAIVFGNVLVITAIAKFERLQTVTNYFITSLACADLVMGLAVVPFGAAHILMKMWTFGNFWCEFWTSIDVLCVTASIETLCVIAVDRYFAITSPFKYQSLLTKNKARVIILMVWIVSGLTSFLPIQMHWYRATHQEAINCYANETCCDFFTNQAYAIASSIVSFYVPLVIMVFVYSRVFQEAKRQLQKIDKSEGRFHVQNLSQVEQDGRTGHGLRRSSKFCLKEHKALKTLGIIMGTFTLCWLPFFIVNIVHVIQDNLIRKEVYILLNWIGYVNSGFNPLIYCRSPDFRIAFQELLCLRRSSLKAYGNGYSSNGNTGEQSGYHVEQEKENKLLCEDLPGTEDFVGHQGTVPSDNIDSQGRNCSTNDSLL
Thioredoxin reductase 1, cytoplasmic (Rattus norvegicus), sequence (O89049 whole entry, looked up): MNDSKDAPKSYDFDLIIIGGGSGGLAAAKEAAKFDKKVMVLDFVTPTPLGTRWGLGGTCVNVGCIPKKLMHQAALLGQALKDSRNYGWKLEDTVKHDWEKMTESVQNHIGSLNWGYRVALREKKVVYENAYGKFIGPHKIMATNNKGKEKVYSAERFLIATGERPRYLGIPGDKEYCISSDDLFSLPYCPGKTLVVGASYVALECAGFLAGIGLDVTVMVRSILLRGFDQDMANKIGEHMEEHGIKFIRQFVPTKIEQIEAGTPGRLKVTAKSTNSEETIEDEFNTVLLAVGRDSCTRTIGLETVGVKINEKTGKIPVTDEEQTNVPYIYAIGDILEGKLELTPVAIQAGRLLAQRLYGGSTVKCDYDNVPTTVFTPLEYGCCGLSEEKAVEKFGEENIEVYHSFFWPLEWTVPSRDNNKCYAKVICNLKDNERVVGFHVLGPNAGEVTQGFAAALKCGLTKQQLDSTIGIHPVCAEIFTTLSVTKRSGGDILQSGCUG
Ferritin light chain (Equus caballus), sequence (P02791 2-175 limits assumed): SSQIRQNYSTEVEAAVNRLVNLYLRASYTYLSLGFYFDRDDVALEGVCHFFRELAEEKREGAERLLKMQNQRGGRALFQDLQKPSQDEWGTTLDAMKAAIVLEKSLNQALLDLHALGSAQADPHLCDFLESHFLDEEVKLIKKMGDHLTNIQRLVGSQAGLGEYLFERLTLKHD

CN(C)CCOC(=O)COc1ccc(Cl)cc1
inactive: [1] | [2] | [3] | [4] | [5] | [6] | [7] | [8] | [9] | [10] | [11] | [12] | [13]

NC(=Nc1ccccc1)Nc1ccccc1
inactive: [14]

COCCCC/C(=N\OCCN)c1ccc(C(F)(F)F)cc1
inactive: [3] | [4] | [5] | [6] | [7] | [8] | [9] | [10] | [12] | [13]

NC1=NCC2c3ccccc3Cc3ccccc3N12 (stereo unspecified)
inactive: [3] | [4] | [5] | [6] | [8] | [9] | [10] | [11] | [12] | [15] | [13]

CCn1nc(C(=O)O)c(=O)c2cc3c(cc21)OCO3
inactive: [2] | [16] | [3] | [4] | [5] | [6] | [7] | [8] | [9] | [10] | [11] | [12] | [17] | [13]

C[C@]12CCC(=O)C=C1CC[C@@H]1[C@@H]2CC[C@@]2(C)[C@H]1CC[C@]2(O)C(=O)CO
inactive: [2] | [3] | [4] | [5] | [6] | [7] | [8] | [9] | [10] | [12] | [15] | [18] | [17] | [13]

CCN(CC)CCOCCOC(=O)C1(c2ccccc2)CCCC1
inactive: [2] | [16] | [19] | [3] | [4] | [5] | [6] | [7] | [8] | [9] | [10] | [11] | [12] | [17] | [13]

COc1ccc([C@@H]2Sc3ccccc3N(CCN(C)C)C(=O)[C@@H]2OC(C)=O)cc1
inactive: [16] | [3] | [4] | [5] | [6] | [7] | [8] | [9] | [10] | [11] | [12] | [15] | [18] | [17] | [13]

CCn1cc(C(=O)O)c(=O)c2cc3c(cc21)OCO3
inactive: [16] | [19] | [3] | [4] | [5] | [6] | [7] | [8] | [9] | [10] | [11] | [12] | [18]

CC(=O)[C@@]1(O)CC[C@H]2[C@@H]3CCC4=CC(=O)CC[C@]4(C)[C@H]3CC[C@@]21C
inactive: [3] | [4] | [5] | [6] | [8] | [9] | [10] | [11] | [12] | [13]

C[C@]12CC[C@@H]3c4ccc(O)cc4C[C@@H](CCCCCCCCCS(=O)CCCC(F)(F)C(F)(F)F)[C@H]3[C@@H]1CC[C@@H]2O (stereo partly specified)
inactive: [3] | [4] | [5] | [6] | [8] | [9] | [10] | [12] | [15]

CNCCCN1c2ccccc2CCc2ccccc21
inactive: [2] | [16] | [19] | [3] | [4] | [7] | [8] | [9] | [10] | [11] | [15] | [13]

COC(=O)C1=C(C)NC(C)=C(C(=O)OC(C)(C)CN(C)CCC(c2ccccc2)c2ccccc2)C1c1cccc([N+](=O)[O-])c1 (stereo unspecified)
inactive: [4] | [8] | [9] | [10] | [11] | [12] | [15] | [13]

Brc1c(NC2=NCCN2)ccc2nccnc12
inactive: [3] | [4] | [5] | [6] | [7] | [8] | [9] | [10] | [12] | [15] | [18]

Cc1scc2c1N(C(=O)CN1CCN(C)CC1)c1ccccc1NC2=O
inactive: [2] | [19] | [3] | [4] | [5] | [6] | [7] | [8] | [9] | [10] | [11] | [12] | [18] | [17] | [13]
